# From PubChem
# In the library only some 0.97% were active in any assay of this set; here they are far more common.
# UGM FP inh: inhibitors of M. tuberculosis UDP-galactopyranose mutase; inhibition, % at 10 µM; purified UGM, fluorescence polarization probe displacement; P9WIQ1; AID 504406; hit rate 0.06% among 320,000; in the data active = inhibition above about 10%, passing the limit was not always enough; inconclusive = no clear call, values can overlap the other calls
# Rv3671c protease: inhibits the M. tuberculosis serine protease Rv3671c; hit rate 0.048% among 320,000; inhibition, % at 5.96 µM; in the data active = inhibition above about 38%;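 also: extracellular domain of Rv3671c used as enzyme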
# RecA intein inh: blocks M. tuberculosis RecA intein splicing; P9WHJ3; cell-free RecA intein splicing, fluorescence; inhibition, % (test concentration not listed); hit rate 0.75% among 290,000; AID 2221; in the data active = inhibition above about 30%; inconclusive = no clear call, values can overlap the other calls
# Target sequence (P9WHJ3 whole entry, looked up): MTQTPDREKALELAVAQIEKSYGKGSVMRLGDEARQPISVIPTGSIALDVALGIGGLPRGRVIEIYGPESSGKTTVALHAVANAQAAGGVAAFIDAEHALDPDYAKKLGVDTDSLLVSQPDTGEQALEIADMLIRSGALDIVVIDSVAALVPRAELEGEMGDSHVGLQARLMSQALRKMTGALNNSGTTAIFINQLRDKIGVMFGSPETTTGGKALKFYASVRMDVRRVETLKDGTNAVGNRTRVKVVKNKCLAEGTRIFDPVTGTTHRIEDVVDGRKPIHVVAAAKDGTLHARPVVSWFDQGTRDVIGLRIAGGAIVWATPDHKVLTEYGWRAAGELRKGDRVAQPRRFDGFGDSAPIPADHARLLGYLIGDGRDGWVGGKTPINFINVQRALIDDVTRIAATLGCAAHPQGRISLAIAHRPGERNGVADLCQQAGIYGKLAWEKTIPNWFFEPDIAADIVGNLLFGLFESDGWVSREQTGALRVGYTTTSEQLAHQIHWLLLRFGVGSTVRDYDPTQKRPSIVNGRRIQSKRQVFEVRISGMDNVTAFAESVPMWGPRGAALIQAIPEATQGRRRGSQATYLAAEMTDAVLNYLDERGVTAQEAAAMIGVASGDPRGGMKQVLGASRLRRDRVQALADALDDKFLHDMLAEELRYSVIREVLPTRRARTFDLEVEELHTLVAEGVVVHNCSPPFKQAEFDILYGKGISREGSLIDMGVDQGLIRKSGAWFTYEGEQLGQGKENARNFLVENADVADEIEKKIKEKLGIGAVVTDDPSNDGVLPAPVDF
# Mtb BioA inh: inhibitors of Mycobacterium tuberculosis BioA enzyme | purified M. tuberculosis BioA enzyme, plate reader | inhibition, % at 9.99 µM | hit rate 0.096% among 360,000 | AID 602481; in the data active = inhibition above about 40%; inconclusive = no clear call, values can overlap the other calls
# FadD28 FP inh: inhibitors of Mycobacterium tuberculosis FadD28 bisubstrate binding; AID 588549; FadD28 bisubstrate probe binding, fluorescence polarization; hit rate 0.22% among 360,000; inhibition, % at 12.5 µM; in the data active = inhibition above about 8.5%, passing the limit was not always enough; inconclusive = no clear call, values can overlap the other calls
# TcdB inh: inhibitors of Clostridioides difficile toxin B glycohydrolase | P18177 | TcdB glycohydrolase enzymatic assay, plate reader | inhibition, % at 9.99 µM | hit rate 0.24% among 350,000; in the data active = inhibition above about 10%
# GFP chromophore: counter-screen GFP chromophore formation inhibition; shares compounds with RecA intein inh; cell-free GFP chromophore formation, fluorescence; EC50, µM; hit rate 83% among 2,100; AID 434968; call rule not given here
# Numbers stand for hits; 0 = inactive; ? = inconclusive; - = not tested or not shown.
SMILES,UGM FP inh,Rv3671c protease,RecA intein inh,Mtb BioA inh,FadD28 FP inh,TcdB inh,GFP chromophore
CN1CCN(C(c2ccc(Cl)cc2)c2cc(Cl)c3cccnc3c2O)CC1 (stereo unspecified),0,0,79,0,0,0,31
O=C(C[C@@H]1CC[C@H]2[C@@H](COC[C@@H](O)CN2Cc2cc(F)cc(F)c2)O1)NCc1cccc(F)c1,-,-,-,0,-,0,-
O=C(C[C@H]1CC[C@@H](NC(=O)Nc2ccc3c(c2)OCO3)[C@@H](CO)O1)NCc1ccc(Cl)cc1,-,-,-,0,-,0,-
COc1ccc(C2C(C#N)=C(N)Oc3n[nH]c(C)c32)cc1Cn1cc([N+](=O)[O-])cn1 (stereo unspecified),0,0,76,0,0,-,12
CCOC(=O)c1[nH]c(=O)c2ccccc2c1O,0,0,56,-,0,-,26
COCC(=O)Nc1ccc2c(c1)[C@H]1C[C@@H](CC(=O)NCc3ccc(Cl)cc3)O[C@@H](CO)[C@H]1O2,-,-,-,0,-,-,-
CC(C)NC(=O)N1CC2(C1)[C@@H](c1ccccc1)[C@H](CO)N2C(=O)C1CC1,-,-,-,-,-,0,-
CO[C@H]1CN(C)C(=O)c2ccc(NS(=O)(=O)c3cccc(F)c3)cc2OC[C@H](C)NC[C@H]1C,-,-,-,0,-,0,-
Cc1cc(C(=O)c2ccc(C(C)(C)C)cc2)c(NC(=O)CCl)s1,0,0,67,0,0,-,34
O=C1/C(=N\S(=O)(=O)c2cccs2)C([n+]2ccccc2)=C([O-])c2ccccc21,0,0,41,-,?,0,17
COc1cccc(C#Cc2ccc([C@H]3[C@H]4CN(C(=O)Cc5cccnc5)CC(=O)N4[C@H]3CO)cc2)c1,-,-,-,-,-,0,-
C[C@@H]1CCCCO[C@@H](CN(C)CC2CCCCC2)[C@H](C)CN([C@H](C)CO)C(=O)c2cc(NS(=O)(=O)c3ccc(F)cc3)ccc2O1,-,-,-,0,-,0,-
CCCc1nn(-c2ccccc2)c2c1C(c1cccs1)C(C#N)=C(N)O2 (stereo unspecified),0,0,66.6,-,0,0,16.5
CCc1nc(SCC(=O)N2CCN(c3ccccc3)CC2)c2oc3ccccc3c2n1,0,0,32,0,0,-,0
C[C@H]1CN([C@@H](C)CO)C(=O)c2cccc(NS(=O)(=O)c3ccc(Cl)cc3)c2O[C@@H]1CN(C)Cc1ccncc1,-,-,-,0,-,0,-
COc1ccc(S(=O)(=O)Nc2ccc3c(c2)C(=O)N([C@H](C)CO)C[C@H](C)[C@H](CN(C)C(=O)Nc2ccc(C(F)(F)F)cc2)OCCCC[C@@H](C)O3)cc1,-,-,-,0,-,0,-
CCCc1[nH][nH]c(=O)c1C(c1ccc(Cl)cc1)C(C#N)C#N (stereo unspecified),0,0,70,0,0,0,18
CC(=O)c1ccc(OC(=O)c2cccs2)cc1,0,0,35,0,0,-,0
Nc1ccc2cn[nH]c2c1,0,0,78,0,0,0,22
O=C(Nc1ccc(Cl)c(Cl)c1)Nc1ccccc1NS(=O)(=O)c1cccs1,0,0,31.5,-,0,0,0
CCc1ccc(S(=O)(=O)/N=C2\C=CC(=O)c3ccccc32)cc1,0,0,93,-,-,-,1.7
O=C(Nc1ccccc1)C1=C(c2ccccc2)S(=O)(=O)CCS1(=O)=O,-,-,93.7,-,0,0,1.54
O=[N+]([O-])c1ccc(S(=O)(=O)c2cccc(C(F)(F)F)c2)nc1,0,0,49.5,0,0,-,30.3
N#Cc1cccc(-c2ccc3c(c2)[C@H]2[C@H](CCN2S(=O)(=O)c2ccccc2F)[C@@H](CO)N3)c1,-,-,-,0,-,0,-
O=C(Oc1ccc(N2C(=O)C3C4CCC(C4)C3C2=O)cc1)c1ccco1 (stereo unspecified),0,0,30,0,0,0,0
SMILES,UGM FP inh,Rv3671c protease,RecA intein inh,Mtb BioA inh,FadD28 FP inh,TcdB inh,GFP chromophore
CC(=O)c1c(Cl)nc2cccc3c2c1-c1ccccc1C3=O,0,0,33,0,0,0,0
COC(=O)CC1(c2cccc3ccccc23)C(=O)c2ccccc2C1=O,0,0,42,0,0,-,6.6
FC(F)(F)c1nnc(-c2ccccc2)nc1Oc1ccc(Cl)cc1Cl,0,0,61,0,0,-,0.45
CN(C)C(=O)C[C@@H]1CC[C@H]2[C@@H](COC[C@@H](O)CN2CC2CCCCC2)O1,-,-,-,0,-,0,-
Cc1cc(OCC(=O)Nc2cccc(S(=O)(=O)N3CCCCC3)c2)ccc1Cl,0,0,-,0,0,0,-
O=C(N/N=C/c1c(O)n(Cc2ccccc2)c(=O)[nH]c1=O)c1ccccc1O,0,0,0,-,0,-,-
CN(C)c1ncc(C2=C(Cl)C(=O)C(N3CCCC3)=C(Cl)C2=O)s1,0,0,60,0,0,-,4.4
